From the supplement of paper PMC9694430

How the values were obtained:
Assay in all cases: thermal shift delta Tm vs DMSO control; higher = stronger stabilization (binding)
Details in all cases: 12.5 µM; protein concentration 2 µM
LOC_OS01G01410-cb001 = tested on: LOC_OS01G01410-cb001
Procedure, shortened: (§1)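 Heating from 25°C to 95°C at 0.05°C/s, fluorescence was recorded for 19.5 μl wells of 2 μM E. coli-expressed, purified rice kinase domain in 100 mM potassium phosphate pH 7.5, 150 mM NaCl, 10% glycerol and 5 × SYPRO Orange with compound in DMSO. Boltzmann fits gave melting temperatures for this differential scanning fluorimetry assay. The shift reported is the mean of three replicates against the DMSO-only protein.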

LOC_OS01G02750-cb003 = tested on: LOC_OS01G02750-cb003
Procedure, shortened: as §1

LOC_OS01G10900-cb004 = tested on: LOC_OS01G10900-cb004
Procedure, shortened: as §1

LOC_OS01G13800-cb001 = tested on: LOC_OS01G13800-cb001
Procedure, shortened: as §1

LOC_OS01G14860-cb001 = tested on: LOC_OS01G14860-cb001
Procedure, shortened: as §1

LOC_OS01G21960-cb002 = tested on: LOC_OS01G21960-cb002
Procedure, shortened: as §1

LOC_OS01G39600-cb002 = tested on: LOC_OS01G39600-cb002
Procedure, shortened: as §1

LOC_OS01G48390-cb002 = tested on: LOC_OS01G48390-cb002
Procedure, shortened: as §1

LOC_OS01G51400-cb002 = tested on: LOC_OS01G51400-cb002
Procedure, shortened: as §1

LOC_OS01G52050-cb004 = tested on: T1, LOC_OS01G52050-cb004
T1 sequence (whole entry): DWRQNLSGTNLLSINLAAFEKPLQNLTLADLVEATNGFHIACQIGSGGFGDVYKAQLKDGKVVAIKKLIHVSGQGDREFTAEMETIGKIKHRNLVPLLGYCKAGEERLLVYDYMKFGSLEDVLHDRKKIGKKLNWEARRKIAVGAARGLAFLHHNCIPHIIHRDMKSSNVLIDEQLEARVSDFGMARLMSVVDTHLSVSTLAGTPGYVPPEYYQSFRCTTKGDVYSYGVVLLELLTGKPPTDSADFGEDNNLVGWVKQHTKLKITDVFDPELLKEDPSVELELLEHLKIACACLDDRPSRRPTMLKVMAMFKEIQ
Procedure, shortened: as §1
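Also: purified Escherichia coli-expressed rice kinase domain construct.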

In the case of O=C1NC(=O)/C(=C/c2ccc(-c3ccc(F)cc3O)o2)S1, the “thermal shift delta Tm” value (LOC_OS01G01410-cb001) is reported as 3.59 °C, the “thermal shift delta Tm” value (LOC_OS01G02750-cb003) is reported as 5.21 °C and the “thermal shift delta Tm” value (LOC_OS01G10900-cb004) is reported as 2.81 °C. For the same molecule, the “thermal shift delta Tm” value (LOC_OS01G13800-cb001) was 2.09 °C, the “thermal shift delta Tm” value (LOC_OS01G14860-cb001) was 4.25 °C and the “thermal shift delta Tm” value (LOC_OS01G21960-cb002) was 2.37 °C. For the same molecule, the “thermal shift delta Tm” value (LOC_OS01G39600-cb002) was 7.64 °C, the “thermal shift delta Tm” value (LOC_OS01G48390-cb002) was 3.1 °C and the “thermal shift delta Tm” value (LOC_OS01G51400-cb002) was 3.89 °C. For the same molecule, the “thermal shift delta Tm” value (LOC_OS01G52050-cb004) was 8.12 °C.
NC(=O)c1ncn([C@@H]2O[C@H](CO)[C@@H](O)[C@H]2O)c1N [AICAR (Acadesine)] was tested, and the “thermal shift delta Tm” value (LOC_OS01G01410-cb001) was 0.45 °C, the “thermal shift delta Tm” value (LOC_OS01G02750-cb003) was 1.18 °C and the “thermal shift delta Tm” value (LOC_OS01G10900-cb004) was 0.56 °C. The “thermal shift delta Tm” value (LOC_OS01G13800-cb001) was 0.52 °C, the “thermal shift delta Tm” value (LOC_OS01G14860-cb001) was 0.07 °C and the “thermal shift delta Tm” value (LOC_OS01G21960-cb002) was 0.94 °C. For the same molecule, the “thermal shift delta Tm” value (LOC_OS01G39600-cb002) was -0.35 °C, the “thermal shift delta Tm” value (LOC_OS01G48390-cb002) was 0.6 °C and the “thermal shift delta Tm” value (LOC_OS01G51400-cb002) was 0.32 °C. For the same molecule, the “thermal shift delta Tm” value (LOC_OS01G52050-cb004) was 0.33 °C.
C[C@@H]1CN(C(=O)c2ccc(NC(=O)c3cc(O[C@H](C)c4c(Cl)ccc(F)c4Cl)c(N)nn3)cc2)C[C@H](C)N1 [Ensartinib (X-396)] was tested, and the “thermal shift delta Tm” value (LOC_OS01G01410-cb001) was 2.83 °C, the “thermal shift delta Tm” value (LOC_OS01G02750-cb003) was 1.44 °C and the “thermal shift delta Tm” value (LOC_OS01G10900-cb004) was 2.67 °C. For the same molecule, the “thermal shift delta Tm” value (LOC_OS01G13800-cb001) was -0.39 °C, the “thermal shift delta Tm” value (LOC_OS01G14860-cb001) was 0.08 °C and the “thermal shift delta Tm” value (LOC_OS01G21960-cb002) was 0.04 °C. The “thermal shift delta Tm” value (LOC_OS01G39600-cb002) was 0.4 °C, the “thermal shift delta Tm” value (LOC_OS01G48390-cb002) was 5.02 °C and the “thermal shift delta Tm” value (LOC_OS01G51400-cb002) was -0.19 °C. The “thermal shift delta Tm” value (LOC_OS01G52050-cb004) was 3.28 °C.
In the case of CC(C)[C@H](CO)Nc1nc(Nc2cccc(Cl)c2)c2ncn(C(C)C)c2n1 [Purvalanol A], the “thermal shift delta Tm” value (LOC_OS01G01410-cb001) is reported as 1.58 °C, the “thermal shift delta Tm” value (LOC_OS01G02750-cb003) is reported as 3.04 °C and the “thermal shift delta Tm” value (LOC_OS01G10900-cb004) is reported as 0.07 °C. For the same molecule, the “thermal shift delta Tm” value (LOC_OS01G13800-cb001) was -0.49 °C, the “thermal shift delta Tm” value (LOC_OS01G14860-cb001) was 1.34 °C and the “thermal shift delta Tm” value (LOC_OS01G21960-cb002) was 2.18 °C. The “thermal shift delta Tm” value (LOC_OS01G39600-cb002) was -0.08 °C, the “thermal shift delta Tm” value (LOC_OS01G48390-cb002) was 2.56 °C and the “thermal shift delta Tm” value (LOC_OS01G51400-cb002) was 0.45 °C. The “thermal shift delta Tm” value (LOC_OS01G52050-cb004) was 5 °C.
COc1cc2ncnc(Nc3cccc(Cl)c3)c2cc1OC [AG-1478 (Tyrphostin AG-1478)] was tested, and the “thermal shift delta Tm” value (LOC_OS01G01410-cb001) was 1.49 °C, the “thermal shift delta Tm” value (LOC_OS01G02750-cb003) was 1.82 °C and the “thermal shift delta Tm” value (LOC_OS01G10900-cb004) was 0.65 °C. The “thermal shift delta Tm” value (LOC_OS01G13800-cb001) was 0.5 °C, the “thermal shift delta Tm” value (LOC_OS01G14860-cb001) was 0.56 °C and the “thermal shift delta Tm” value (LOC_OS01G21960-cb002) was 0.99 °C. For the same molecule, the “thermal shift delta Tm” value (LOC_OS01G39600-cb002) was 1.07 °C, the “thermal shift delta Tm” value (LOC_OS01G48390-cb002) was 2.73 °C and the “thermal shift delta Tm” value (LOC_OS01G51400-cb002) was 0.17 °C. The “thermal shift delta Tm” value (LOC_OS01G52050-cb004) was 1.69 °C.
CCN1CCN(Cc2ccc(C(=O)Nc3ccc(C)c(Oc4ccc5c(c4)CC(=O)N5)c3)cc2C(F)(F)F)CC1 was tested, and the “thermal shift delta Tm” value (LOC_OS01G01410-cb001) was 0.03 °C, the “thermal shift delta Tm” value (LOC_OS01G02750-cb003) was 1.85 °C and the “thermal shift delta Tm” value (LOC_OS01G10900-cb004) was 2.1 °C. For the same molecule, the “thermal shift delta Tm” value (LOC_OS01G13800-cb001) was 0.59 °C, the “thermal shift delta Tm” value (LOC_OS01G14860-cb001) was 0.51 °C and the “thermal shift delta Tm” value (LOC_OS01G21960-cb002) was 1.73 °C. The “thermal shift delta Tm” value (LOC_OS01G39600-cb002) was -0.14 °C, the “thermal shift delta Tm” value (LOC_OS01G48390-cb002) was 0.94 °C and the “thermal shift delta Tm” value (LOC_OS01G51400-cb002) was 0.25 °C. For the same molecule, the “thermal shift delta Tm” value (LOC_OS01G52050-cb004) was 1.08 °C.
With C1=N/C2=N/c3ccc(OCCN4CCCC4)c(c3)COC/C=C/COCc3cccc(c3)C(=C1)N2 [Pacritinib (SB1518)] the “thermal shift delta Tm” value (LOC_OS01G01410-cb001) was 2.82 °C, the “thermal shift delta Tm” value (LOC_OS01G02750-cb003) was 2.89 °C and the “thermal shift delta Tm” value (LOC_OS01G10900-cb004) was 2.75 °C. For the same molecule, the “thermal shift delta Tm” value (LOC_OS01G13800-cb001) was -0.21 °C, the “thermal shift delta Tm” value (LOC_OS01G14860-cb001) was 4.13 °C and the “thermal shift delta Tm” value (LOC_OS01G21960-cb002) was 2.75 °C. The “thermal shift delta Tm” value (LOC_OS01G39600-cb002) was 4.09 °C, the “thermal shift delta Tm” value (LOC_OS01G48390-cb002) was 2.71 °C and the “thermal shift delta Tm” value (LOC_OS01G51400-cb002) was 0.34 °C. The “thermal shift delta Tm” value (LOC_OS01G52050-cb004) was 8.62 °C.
With CCN(CC)CCNC(=O)c1c(C)[nH]c(/C=C2\C(=O)Nc3ccc(-c4csc(-c5ccccc5)n4)cc32)c1C [Amcasertib (BBI503)] the “thermal shift delta Tm” value (LOC_OS01G01410-cb001) was 3.77 °C, the “thermal shift delta Tm” value (LOC_OS01G02750-cb003) was 0.02 °C and the “thermal shift delta Tm” value (LOC_OS01G10900-cb004) was 5.39 °C. The “thermal shift delta Tm” value (LOC_OS01G13800-cb001) was -0.01 °C, the “thermal shift delta Tm” value (LOC_OS01G14860-cb001) was 1.64 °C and the “thermal shift delta Tm” value (LOC_OS01G21960-cb002) was 1.66 °C. For the same molecule, the “thermal shift delta Tm” value (LOC_OS01G39600-cb002) was 4.12 °C, the “thermal shift delta Tm” value (LOC_OS01G48390-cb002) was -0.28 °C and the “thermal shift delta Tm” value (LOC_OS01G51400-cb002) was 0.02 °C. For the same molecule, the “thermal shift delta Tm” value (LOC_OS01G52050-cb004) was -0.1 °C.
For COc1ccc(CC(=O)Nc2nc3c(s2)CCc2ccccc2-3)cc1OC, the “thermal shift delta Tm” value (LOC_OS01G01410-cb001) was 0.68 °C, the “thermal shift delta Tm” value (LOC_OS01G02750-cb003) was 1.06 °C and the “thermal shift delta Tm” value (LOC_OS01G10900-cb004) was 0.85 °C. For the same molecule, the “thermal shift delta Tm” value (LOC_OS01G13800-cb001) was 0.28 °C, the “thermal shift delta Tm” value (LOC_OS01G14860-cb001) was 0.9 °C and the “thermal shift delta Tm” value (LOC_OS01G21960-cb002) was 0.69 °C. For the same molecule, the “thermal shift delta Tm” value (LOC_OS01G39600-cb002) was 0.43 °C, the “thermal shift delta Tm” value (LOC_OS01G48390-cb002) was 1.55 °C and the “thermal shift delta Tm” value (LOC_OS01G51400-cb002) was -0.32 °C. The “thermal shift delta Tm” value (LOC_OS01G52050-cb004) was 2.89 °C.
